Test results taken from PubChem BioAssay (NCATS).
Inconclusive results are not listed. Where a call stands in place of a potency, no number is given. Activity calls are given as the source filed them. Calls follow the shape of the dose curve; as a rule, active = well fitted inhibition curve with a large enough effect; inconclusive = small, poorly fitted or top-dose-only effect; inactive = no such curve, though single readings can be large or run the other way.

Legend:
[1] = test system: Zika virus NS2B-NS3 protease (unlinked complex); assay: Primary screen GU Rhodamine qHTS for Zika virus inhibitors: Unlinked NS2B-NS3 protease assay (AID 1347159); also: nearly all actives have a fitted effect of over 60% in size; also: potency is read from the fitted curve at half-maximal effect
Outline: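 Compounds, tested up to 114 microM, were incubated for 15 minutes with 25 nM unlinked NS2B-NS3 protease at pH 8.0. Cleavage of 1.5 microM Rhodamine110 substrate was then followed by fluorescence for 15 minutes.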

[2] = test system: Zika virus NS2B-NS3 protease (linked construct); assay: Primary screen NINDS Rhodamine qHTS for Zika virus inhibitors (AID 1347160); also: nearly all actives have a fitted effect of over 55% in size
Outline: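 Percent inhibition, normalized to uninhibited and enzyme-free controls, is fitted to a 4-parameter Hill equation. Fluorescence change comes from a 15-min cleavage of 1.5 microM bis-peptide Rhodamine110 substrate by 25 nM linked NS2B-NS3 at room temperature.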

[3] = Confirmatory screen NINDS Rhodamine qHTS for Zika virus inhibitors (AID 1347161);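 also: purified Zika NS2B-NS3 protease with linked NS2B cofactor domain and Rhodamine110 peptide substrate; series mostly up to about 110 µM; nearly all actives have a fitted effect of over 60% in size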
Outline: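 In 10 mM Tris-HCl pH 8.0 containing 0.01% Tween 20, linked NS2B-NS3 protease (25 nM final) is exposed to test compounds for 15 min. Cleavage of 1.5 microM Rhodamine110 substrate is tracked by fluorescence over 15 min.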

Row | SMILES | Potency [1] | Potency [2] | Potency [3]
1 | CC(C)[C@H]1CC[C@@]2(O)COC(=O)[C@H]2[C@@H]1/C=C(\CO)C(=O)O | inactive | inactive | –
2 | CC(=O)O[C@H]1[C@H](O[C@H]2[C@@H]3C=CO[C@@H](O[C@@H]4O[C@H](CO)[C@@H](O)[C@H](O)[C@H]4O)[C@@H]3[C@@]3(CO)O[C@@H]23)O[C@@H](C)[C@H](OC(=O)/C=C/c2ccccc2)[C@H]1OC(=O)/C=C/c1ccccc1 | inactive | inactive | –
3 | COc1ccc2cc(C(C)C(=O)Oc3ccc(C(N)=S)cc3)ccc2c1 (centres undefined) | inactive | inactive | –
4 | OC[C@H]1O[C@@H](O[C@H]2[C@H](OCc3ccccc3)O[C@H](CO[C@@H]3OC[C@@H](O)[C@H](O)[C@H]3O)[C@@H](O)[C@@H]2O)[C@H](O)[C@@H](O)[C@@H]1O | inactive | inactive | –
5 | O=C1OCC(c2ccccc2)=C1Cc1ccccc1 | inactive | inactive | –
6 | Cc1c(CN2CCN(C(=O)C(C)O)CC2)sc2c(N3CCOCC3)nc(-c3cnc(N)nc3)nc12 (centres undefined) | inactive | inactive | –
7 | CCC(C)C(=O)O[C@H]1CCC=C2C=C[C@H](C)[C@H](CC[C@@H](O)C[C@@H](O)CC(=O)O)[C@H]21 (some centres undefined) | inactive | inactive | –
8 | CC[C@H]1OC(=O)[C@H](C)[C@@H](O[C@H]2C[C@@](C)(OC)[C@@H](O)[C@H](C)O2)[C@H](C)[C@@H](O[C@@H]2O[C@H](C)C[C@H](N(C)C)[C@H]2O)[C@](C)(O)C[C@@H](C)C(=O)[C@H](C)[C@H]2OC(=O)O[C@@]21C | inactive | inactive | –
9 | C=C1CC[C@H]2[C@@](C)(CCC(O)[C@@]2(C)CO)[C@@H]1CCC1=CCOC1=O (some centres undefined) | inactive | inactive | –
10 | Cc1cc(Nc2ncc3cc(-c4c(Cl)cccc4Cl)c(=O)n(C)c3n2)ccc1F | inactive | inactive | –
11 | C=C1C(=O)O[C@@H]2[C@H]1CCC(C)=C1CCC(=O)O[C@]12C | inactive | inactive | –
12 | CC(C)C(CO)Nc1nc(Nc2cc(N)cc(Cl)c2)c2ncn(C(C)C)c2n1 (centres undefined) | inactive | inactive | –
13 | COC(=O)N[C@@H](C)CNc1nccc(-c2cn(C(C)C)nc2-c2cc(Cl)cc(NS(C)(=O)=O)c2F)n1 | inactive | inactive | –
14 | O=C(CN1C(=O)C2(CCCC2)NCC1c1cc(F)cc(F)c1)Nc1ccc2c(c1)CC1(C2)C(=O)Nc2ncccc21 (centres undefined) | inactive | inactive | –
15 | COc1cc(C(=O)NC2CCN(C)CC2)c(F)cc1Nc1ncc2c(n1)N(C1CCCC1)CC(F)(F)C(=O)N2C | inactive | inactive | –
16 | COc1ccc(C2=N[C@@H](c3ccc(Cl)cc3)[C@@H](c3ccc(Cl)cc3)N2C(=O)N2CCNC(=O)C2)c(OC(C)C)c1 | inactive | inactive | –
17 | CC12CCC3c4ccc(O)cc4CCC3C1CC(OC1OC(C(=O)O)C(O)C(O)C1O)C2O (centres undefined) | inactive | inactive | –
18 | C=CC(=O)Nc1cc(Nc2nccc(-c3c[nH]c4ccccc34)n2)c(OC)cc1N(C)CCN(C)C | inactive | inactive | –
19 | CN[C@@H]1[C@H](O[C@H]2[C@H](O[C@@H]3[C@@H](O)[C@H](O)[C@@H](N=C(N)N)[C@H](O)[C@H]3N=C(N)N)O[C@@H](C)[C@]2(O)C=O)O[C@@H](CO)[C@H](O)[C@H]1O | inactive | inactive | –
20 | Cc1cc(C)c(Nc2ccnc(Nc3ccc(C#N)cc3)n2)c(C)c1 | inactive | inactive | –
21 | C=C1C[C@]23C[C@H]1CC[C@H]2[C@@]1(C)CCC[C@@]2(C)C(=O)O[C@@H]([C@@H]3O)[C@@H]12 | inactive | inactive | –
22 | CC(C)S(=O)(=O)NC[C@H](C)c1ccc(NC(=O)c2cc(F)cc(F)c2)cc1 | inactive | inactive | –
23 | COC(=O)c1cc(OC)c(O[C@@H]2O[C@@H](C)[C@H](O)[C@@H](O)[C@H]2O)c(OC)c1 | inactive | inactive | –
24 | Cc1oc2ccccc2c1CNC(=O)NCc1cccs1 | inactive | inactive | –
25 | C[C@@H]1O[C@@H](O[C@@H]2[C@@H](O)[C@H](O[C@H]3CC[C@@]4(C)C(CC[C@]5(C)C4CC=C4[C@@H]6CC(C)(C)CC[C@]6(C(=O)O[C@@H]6O[C@H](CO)[C@@H](O)[C@H](O)[C@H]6O)CC[C@]45C)C3(C)C)O[C@H](C(=O)O)[C@H]2O)[C@H](O)[C@H](O)[C@H]1O (some centres undefined) | inactive | inactive | –
26 | COc1ccccc1Oc1ccc(N(Cc2cccnc2)S(=O)(=O)CC(F)(F)F)cc1 | – | inactive | –
27 | CC(C)(C)Nc1nc2cc(Cl)c(Cl)cc2nc1S(C)(=O)=O | 89.1 µM (active) | inactive | inactive
